In the library only some 3.3% were active in any assay of this set; here they are far more common.
ERb SRC1 inh = blocks coactivator binding to human estrogen receptor beta. Q92731. TR-FRET ER-beta LBD / SRC1-Cy5 peptide binding; receptor agonist-loaded with 1 µM estradiol. inhibition, % at 25.6 µM. 86,000 tested, 1.3% active. AID 633;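 active means compounds whose percent inhibition of the receptor-coactivator binding signal exceeds about 50% in the single-dose screen, limit read from the data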
FAK inh = inhibitors of human focal adhesion kinase; Q05397; biochemical FAK kinase activity assay; inhibition, %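 (tested at 7 µM)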; 97,000 tested, 0.84% active; AID 727; in the data active means inhibition above about 19%
Smad3 FoxH1 inh = Smad3 (human) transcription factor binding inhibition; P84022; TR-FRET Smad3/Dy647-FoxH1 peptide binding, europium anti-His; inhibition, % at 25 µM; 88,000 tested, 0.29% active; AID 630;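 active means compounds that reduce the energy-transfer binding signal between the protein and its labelled peptide by more than half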
ERa SRC1 pot = enhances coactivator binding to human estrogen receptor alpha | AID 639 | TR-FRET ERalpha-LBD/SRC-Cy5 coactivator binding, 2 h; 100 = basal binding, no effect | P03372 | 86,000 tested, 1.3% active | coactivator binding (% of control), % at 25.6 µM; in the data active means activity above about 200%;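 further: binding measured in presence of low estradiol as agonist stimulus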
Target sequence (P03372 whole entry, looked up, the tested form may be a part): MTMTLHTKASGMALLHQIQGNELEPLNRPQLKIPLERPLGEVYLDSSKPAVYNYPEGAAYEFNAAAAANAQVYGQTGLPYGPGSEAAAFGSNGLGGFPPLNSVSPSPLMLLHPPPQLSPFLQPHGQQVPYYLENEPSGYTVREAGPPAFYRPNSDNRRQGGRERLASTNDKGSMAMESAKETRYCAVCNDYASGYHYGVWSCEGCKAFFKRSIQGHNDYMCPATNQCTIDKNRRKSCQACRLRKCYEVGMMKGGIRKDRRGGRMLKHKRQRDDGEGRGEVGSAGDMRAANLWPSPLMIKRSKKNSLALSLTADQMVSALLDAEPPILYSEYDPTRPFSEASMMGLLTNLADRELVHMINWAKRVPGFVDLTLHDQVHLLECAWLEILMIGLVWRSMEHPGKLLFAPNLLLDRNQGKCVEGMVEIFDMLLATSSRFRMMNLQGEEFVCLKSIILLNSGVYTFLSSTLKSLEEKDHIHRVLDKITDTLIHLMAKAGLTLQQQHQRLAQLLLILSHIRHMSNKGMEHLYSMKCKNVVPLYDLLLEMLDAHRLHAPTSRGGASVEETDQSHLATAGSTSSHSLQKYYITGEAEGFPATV
ERa SRC1 inh = blocks coactivator binding to human estrogen receptor alpha. TR-FRET ER-alpha LBD / SRC-1 peptide, estradiol-bound. inhibition, % at 25.6 µM. AID 629. P03372. 86,000 tested, 1.7% active; in the data active means inhibition above about 50%
Hits are given with their value; – = inactive; · = no result given; ! = not confirmed by another sample; [ ] = dose if it differs, or a comment.

SMILES	ERb SRC1 inh	FAK inh	Smad3 FoxH1 inh	ERa SRC1 pot	ERa SRC1 inh
O=C(CSc1nccc(=O)[nH]1)c1ccccc1Br	–	–	–	–	–
C=CCNS(=O)(=O)c1ncnc2nc[nH]c12	·	·	–	·	·
CCOC(=O)c1cc(CC)sc1NC(=O)c1ccc2c(c1)OCCO2	–	–	–	466[fluorescence artefact?]	–
O=C(c1ccco1)N1CCN(C(=O)c2cc(-c3ccccn3)nc3ccc(Cl)cc23)CC1	54.2[fluorescence artefact?]	–	–	–	63.6[fluorescence artefact?]
CC(C)CSC[C@@H]1O[C@H](n2cnc3c(N)nccc32)[C@H](O)[C@H]1O	·	·	–	·	·
Nc1ccc(N(S(=O)(=O)c2ccccc2)S(=O)(=O)c2ccccc2)c(Cl)c1	·	·	87.1	·	·
Cc1ccc2cc3cc(C(=O)NCCCN4CCCCCC4)oc3nc2c1	–	–	–	–	58[fluorescence artefact?]
Cn1c(SCC(=O)NC2CCCCC2)nnc1-c1cc2cc(Cl)ccc2o1	–	–	–	429[fluorescence artefact?]	–
CCOc1ccccc1Nc1ccc(N)cc1S(=O)(=O)O	·	·	–	·	·
Cc1csc(NC(=O)C(Cc2ccccc2)n2cccc2)n1 (stereo not given)	–	–	–	–	–
Cc1ccc(-n2nnnc2SCC(=O)Nc2ccc3c(c2)OCCO3)cc1C	–	–	–	–	–
O=S(=O)(/N=C(/Sc1ccccc1)c1ccccc1)c1ccccc1	54[fluorescence artefact?]	–	–	–	77
Cc1ccc(OCc2nn3c(-c4n[nH]c5c4CCC5)nnc3s2)cc1	54.2	·	–	–	73.2[fluorescence artefact?]
Clc1ccc2c(NC3CCC(N4CCCCC4)CC3)ccnc2c1 (stereo not given)	·	·	–	·	·
Cn1c(=O)c2[nH]c(CS(=O)(=O)Cc3nc4c([nH]3)c(=O)n(C)c(=O)n4C)nc2n(C)c1=O	·	·	–	·	·
CCn1c2ccccc2c2cc(C3N=C(N)Nc4nc5ccccc5n43)ccc21 (stereo not given)	–	–	–	277.3[fluorescence artefact?]	–
CCc1nnc2n1N=C(c1ccc(-c3cc(Cl)ccc3Cl)o1)CS2	–	–	–	–	59
CCc1ccccc1NS(=O)(=O)c1ccc2[nH]cc(C(=O)NCC3CCCO3)c(=O)c2c1 (stereo not given)	–	–	–	–	64.7
CC(=O)C=NCC(=O)O	·	·	–	·	·
CCC1(C)NC(=O)N(CC(=O)Nc2sc3c(c2C(N)=O)CCC3)C1=O (stereo not given)	82.7[fluorescence artefact?]	·	–	–	75.8
Cc1ccc2cc3cc(C(=O)NCCCN4CCc5ccccc5C4)oc3nc2c1	–	–	–	–	–
O=c1[nH]c(=O)n(Cc2ccco2)c2c1C(C(F)(F)F)(C(F)(F)F)N=C(CCc1ccccc1)N2	–	–	–	–	59.5[fluorescence artefact?]
CC1(C)CC(=O)c2c(oc3cc(O)c(O)cc23)C1	58[fluorescence artefact?]	–	–	–	–
COC(=O)c1cc(NC(=O)Cn2c(=O)cnc3ccccc32)cc(C(=O)OC)c1	–	–	–	–	55.1
O=C(O)/C=C/C(=O)Nc1ccc2c(c1)C(=O)c1cc(F)ccc1-2	·	·	–	·	·
SMILES	ERb SRC1 inh	FAK inh	Smad3 FoxH1 inh	ERa SRC1 pot	ERa SRC1 inh
COc1ccc2cc(C(=O)CCC(=O)O)ccc2c1	·	·	–	·	·
N=C(N)SCc1cccc2c(=O)cc(-c3ccccc3)oc12	·	·	–	·	·
O=c1oc2c(O)c(O)cc3c(=O)oc4c(O)c(O)cc1c4c23	98[fluorescence artefact?]	·	98	–	94[fluorescence artefact?]
CCOC(=O)c1ccc(NC(=O)COc2cc(=O)n(CC)c3ccccc23)cc1	–	–	–	890.2[fluorescence artefact?]	–
COc1ccc2[nH]c3c(c2c1)CCn1c-3nc2ccccc2c1=O	–	·	–	–	80.4
COc1ccc(OCC(=O)Nc2cccc(-c3nc4ccccc4o3)c2)cc1	–	–	–	–	–
CCOC(=O)/C=C1\SCC(=O)N1CC(=O)Nc1ccc(OC)c(OC)c1	·	–	·	·	·
CC1CCN(CC(=O)N2c3ccccc3Sc3cc4ccccc4cc32)CC1	·	·	–	·	·
Cc1ccc(NC(=O)CSc2nnnn2-c2ccc3c(c2)OCO3)cc1C	–	–	–	330	56[fluorescence artefact?]
O=C(Cc1ccc(Cl)cc1)Nc1ccc(N2CCN(C(=O)c3ccco3)CC2)cc1	–	–	–	–	67[fluorescence artefact?]
O=C(N/N=C/c1ccc([N+](=O)[O-])s1)c1cccc(Br)c1	–	21.1	–	–	76.1[fluorescence artefact?]
O=C(COC(=O)c1ccccc1)NCc1ccco1	60	–	–	–	76[fluorescence artefact?]
CC(C)CNc1nc(N)[nH]c(=O)c1NC=O	·	·	–	·	·
CC(=O)c1c(C)[nH]c(C(=O)OCC(=O)N2CCc3ccccc32)c1C	–	–	–	229	–
COc1cc(NC(=O)c2cccs2)c(OC)cc1NC(=O)CCn1nnc2ccccc21	51.2[fluorescence artefact?]	–	–	–	–
O=C(COC(=O)CC1CCCC1)Nc1cc2c(cc1Cl)C(=O)c1ccccc1C2=O	–	–	–	–	52
Cc1ccc(OCc2cc(C(=O)Nc3ccccc3)oc2C)cc1	–	–	–	–	–
COc1ccccc1CNC(=O)c1ccccc1OC	–	–	–	–	–
